In PubChem BioAssay (NCI):
“And” between values parts separate entries of the source, which are not always exact repeats. Equal entries are not always repeated. About 83,000 compounds went through this panel and 20% of them were active in at least one assay; those are over-represented in the sample as a whole.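 Negative percent growth values reflect cell death: -40 means 40% of the cells present at the start died, and -100 means all died.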 Unmarked numbers belong to inactive results. The source made the active and inactive calls. The calls were made as follows: active = growth percent below 10; inactive = the rest.

Tested on: MDA-MB-468 breast
Experiment: NCI-60 one-dose screen, 48 h (100 = growth as untreated, 0 = no growth, -100 = all killed)
Settings: 10 µM unless noted

`O=C(Nc1ccncc1)C(=O)c1cn(S(=O)(=O)c2ccc(F)cc2)c2ccccc12` showed a growth of 14.9%.
`O=C(C(=O)c1ccc2c(c1)OCO2)c1ccc2c(c1)OCO2` was tested, and the growth was 96.9%.
Compound `N#C/C(=C1C=C/C(=N\O)C(Cl)=C\1)c1ccccc1` has a growth of 41.2%.
With `O=S(=O)(NCCNc1nccc(-c2c(-c3cccc(O)c3)nc3occn23)n1)c1cccc(F)c1` the growth was 97%.
For `COc1cc(-n2nc(C(=O)Nc3ccc(C(=O)O)cc3)nc2-c2ccccc2)cc(OC)c1OC`, the growth was 0.458% (active).
`C#CCN(Cc1ccc2nc(N)[nH]c(=O)c2c1)c1ccc(C(=O)NC(CCC(=O)O)C(=O)O)cc1` (stereo not drawn) was tested, and the growth was 37.7%.
`C[C@]12C[C@H]1CC[C@]1(C)[C@@H]2CC[C@@]23C[C@H](CC[C@H]21)[C@@](O)(CO)C3` was tested, and the growth was 82.3%.
`COc1cc(NS(C)(=O)=O)ccc1Nc1c2ccccc2nc2ccccc12` was tested, and the growth was -3.7% (active) and -17.8% (active).
With `O=C1C(Br)=C(c2ccccc2)C(=O)C(Br)=C1c1ccccc1` the growth was 92%.
For `COc1cccc(Nc2ncnn3ccc(CN4CC[C@@H](N)[C@H](O)C4)c23)c1`, the growth was -42.4% (active).
Compound `Nn1c(CN2CCN(c3cc4c(cc3F)c(=O)c(C(=O)O)cn4C3CC3)CC2)n[nH]c1=S` has a growth of 99.2%.
`O=S(=O)(Oc1ccc(-c2cn3ccoc3n2)cc1)C1CCCCC1` gave a growth of 92.3%.
`O=C(/C=C/c1ccco1)Nc1ncc(Cc2cccc(C(F)(F)F)c2)s1` gave a growth of 10.1%.
For `CCOC(=O)C1=C(C)N=c2s/c(=C\c3ccccc3O)c(=O)n2C1c1ccc(OC)c2ccccc12` (stereo not drawn), the growth was -77.6% (active).
For `Fc1ccc(-c2nn(-c3ccccc3)cc2-c2nc3ccccc3o2)cc1`, the growth was -21.2% (active).
`O=S(=O)(Oc1ccc(-c2nnc(Nc3ccccc3)s2)cc1)C(F)(F)C(F)(F)C(F)(F)C(F)(F)C(F)(F)C(F)(F)F` gave a growth of 99.8%.
Compound `Brc1ccc([I+]c2ccc(Br)cc2)cc1` has a growth of 21.6%.
`CN1NC(c2ccccc2)NN(C)C1=O` was tested, and the growth was 108%.
Work on `Clc1ccccc1/C=C/c1nn2c(-c3ccncc3)nnc2s1` yielded a growth of 97.4%.
`Oc1ccc(Cc2ccccc2Cl)c(O)c1` showed a growth of 98.4%.
`COc1ccc(-c2cc(-c3nnc(SCC(=O)Nc4ccc(/C(C)=N\O)cc4)n3-c3ccccc3)c3cc(OC)ccc3n2)cc1` showed a growth of 62.4%.
`CC(C)=CC(=O)OC(=O)C=C(C)C` was tested, and the growth was 92.9%.
With `c1ccc(-c2n(Cc3ccc4ccccc4c3)c3c4ccccc4c4ccccc4c3[n+]2Cc2ccc3ccccc3c2)cc1` the growth was -75.5% (active).
Work on `COc1ccc(C(c2cc(OC)c(OC)c(OC)c2)N2CCCC2)cc1` (stereo not drawn) yielded a growth of 54.8%.
In the case of `Cc1[nH]ccc2cc3nc4ccccc4c3cc12`, the growth was 10.7%.
In the case of `COc1ccc2nc(-c3ccc(Cl)cc3)cc(-c3nnc(SC/C(=N/O)c4ccccc4)o3)c2c1`, the growth was 9.96% (active).
With `COc1cc2oc(-c3ccc(O)cc3)cc(=O)c2c(O)c1I` the growth was 105%.
Compound `COc1cc2nc(-c3ccc(C(F)(F)F)cc3)cc(OCCCN3CCC(O)CC3)c2cc1OC` has a growth of 44%.
In the case of `COc1ccc(-c2ccc3cc(C(=O)Nc4ccc(O)c(C(=O)/C=C/c5cc(OC)c(OC)c(OC)c5)c4)ccc3c2)cc1`, the growth was 82.2%.
For `O=C1CS/C(=N\Nc2cc(=O)[nH]c3ccccc23)N1c1ccccc1`, the growth was 96.9%.
Work on `CC1=C2[C@@H](CC1)[C@]1(C)O[C@@](C3CCNCC3)(C[C@H]1OC(=O)CO)[C@H]2OC(=O)/C=C/c1ccccc1` yielded a growth of 75.3%.
For `COc1ccccc1/C=C/C(=O)c1ccccc1`, the growth was 21.4%.
`COc1cc(C2CC(=O)Nc3c2c(C)nn3-c2nc3ccccc3[nH]2)c(OC)c2c1OCO2` (stereo not drawn) showed a growth of 36.7%.
`N#CCCN=Nc1c(O)[nH]c2ccc([N+](=O)[O-])cc12` gave a growth of 99.7%.
`CN1CCN(CC(=O)N2c3cccc4cccc(c34)N(C(=O)CN3CCN(C)CC3)C2c2cn(-c3ccccc3)nc2-c2cccc([N+](=O)[O-])c2)CC1` was tested, and the growth was -68.9% (active).
With `CCCCN(CCCC)CCCOC(=O)c1ccc(N)cc1` the growth was 47.5%.
With `CC/C(=C\c1ccc(N(C)C)cc1)c1ccncc1` the growth was -12.7% (active).
In the case of `N#CC(C#N)N=Nc1ccc(Br)cc1`, the growth was 0.0168% (active).
